Screening results (PubChem BioAssay)
The list is not random: actives were taken first. Their share in the collection is about 3.3%.
UBC13 polyUb = UBC13 polyubiquitin chain formation inhibitors, primary screen, biochemical, TR-FRET, uHTS; Ubiquitin-conjugating enzyme E2 N (Homo sapiens), P61088; AID 485273, 2010; inhibition, % at 20 µM; 330,000 compounds, 0.47% hits; in the data active = inhibition above about 45%, passing the limit was not always enough
Target sequence (P61088 whole entry, looked up): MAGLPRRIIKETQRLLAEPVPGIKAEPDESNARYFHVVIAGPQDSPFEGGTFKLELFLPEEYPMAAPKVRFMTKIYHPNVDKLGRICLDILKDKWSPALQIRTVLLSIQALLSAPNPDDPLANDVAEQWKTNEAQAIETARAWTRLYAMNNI
SUMO HTRF inh = inhibitors of in vitro SUMOylation cascade, primary screen, biochemical, HTRF, uHTS. SUMO-conjugating enzyme UBC9 (Homo sapiens), P63279. HTRF SUMOylation assay, SAE1/SAE2 + UBC9. inhibition, % at 35 µM. 290,000 compounds, 0.36% hits. AID 2006, 2009; in the data active = inhibition above about 50%, passing the limit was not always enough
Target sequence (P63279 whole entry, looked up): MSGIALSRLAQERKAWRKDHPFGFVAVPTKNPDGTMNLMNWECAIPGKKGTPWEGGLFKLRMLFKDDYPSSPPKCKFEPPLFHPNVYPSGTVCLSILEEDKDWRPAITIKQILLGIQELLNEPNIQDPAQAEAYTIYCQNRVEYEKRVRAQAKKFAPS
HGIII-sPLA2 inh = human group III sPLA2 inhibitors, primary screen, biochemical, QFRET, BODIPY PC-A2 liposome substrate; Group 3 secretory phospholipase A2 (Homo sapiens), Q9NZ20; QFRET BODIPY PC-A2 liposome hydrolysis, fluorescence; inhibition, % at 12.2 µM; 370,000 compounds, 0.56% hits; AID 743126, 2013;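 active = inhibition above mean plus 3 SD of compounds lying within the high and low control bounds, cut at about 19% in these data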;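 note: 0% = median of test compound wells and 100% = no enzyme DMSO wells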
NR3A LBD binder = binders of NR3A ligand-binding domain, primary screen, biophysical, differential scanning fluorimetry, uHTS; NR3A LBD differential scanning fluorimetry, Tm shift; 0% = protein alone, 100% = glycine-bound protein; AID 1259313, 2017; Glutamate receptor ionotropic, NMDA 3A (GRIN3A) ligand-binding domain; Tm shift relative to glycine control, % at 25 µM; 340,000 compounds, 2.5% hits;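 active = melting temperature shift of at least 10% of the positive control shift, at one fixed dose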
Numbers without * were called inactive; ? = inconclusive; . = no result shown.

SMILES	UBC13 polyUb	SUMO HTRF inh	HGIII-sPLA2 inh	NR3A LBD binder
CC(=O)Nc1cccc(/C(C)=N/Nc2nc3ccccc3s2)c1	0	13	-12	31*
O=C(NCC1CCCO1)c1onc(CSc2cccc(Cl)c2)c1C(=O)O (configuration not stated)	-7	10	1	0
O=C(CSc1nc(-c2ccccc2)nc2c1Cc1ccccc1O2)Nc1ccc(C(=O)O)cc1	.	?	0	32*
CCCCC1=C(C(=O)OCC)C(C(=O)OCC)Oc2ccccc21 (configuration not stated)	.	.	6	18*
N#Cc1c(N)n(-c2cccc(C(=O)O)c2)c2nc3ccccc3nc12	10	60*	-3	1
O=S(=O)(c1ccc2nc(N3CCN(c4ccccc4F)CC3)ccc2c1)N1CCCCC1	43	6	-9	3
COC(=O)[C@H]1C[C@@]2(C3C=CC=C3)c3ccccc3N[C@H]2N1	.	.	-3	.
Cc1ccc(CSC2=Nc3ccccc3C3=NC(=O)CN23)cc1	0	5	0	-3
COc1cc(/C=N/NS(=O)(=O)c2ccc3ccccc3c2)ccc1OCCN1CCOCC1	-14	7	-4	15*
Cc1cc(-c2ccccc2)nc(N/N=C/c2ccc(O)cc2)n1	-5	.	-19	7
O=CNn1cnc2c(oc3nc(-c4ccccc4)cc(-c4ccco4)c32)c1=O	-18	27	-22	29*
COc1ccc(Br)c2oc(SC)cc(=O)c12	5	8	4	10*
CN(Cc1ccccc1)S(=O)(=O)c1cccc(C(=O)OCc2ccccc2Cl)c1	.	.	-11	.
O=C(O)c1ccccc1NS(=O)(=O)c1ccc(NN=Cc2ccccc2F)c([N+](=O)[O-])c1	-83	.	-28	10*
CC1CC(C)CN(C(=O)CNC(=O)c2ccc3ccccc3c2)C1 (configuration not stated)	-1	16	-2	92*
COc1cccc(CN2CCC(C(=O)N3CCN(Cc4ccc5c(c4)OCO5)CC3)CC2)c1	6	5	-1	13*
O=c1[nH]cc(Cc2ccccc2)c(=O)[nH]1	.	.	-2	.
COC(=O)[C@H](C(C)C)N1CCc2nnn(CC3CCCCC3)c2-c2cc(F)ccc2S1(=O)=O	.	.	1	.
CCc1cccc2c(C(=O)COC(=O)c3ccc(O)cc3)c[nH]c12	-1	17	-48	15*
Cc1cccc2cc(CN(Cc3cccs3)C3(c4nnnn4C4CCCC4)CCCC3)c(=O)[nH]c12	-10	-21	7	11*
N#CC1=C(N)Oc2c(O)cc3ccccc3c2C1c1ccsc1 (configuration not stated)	9	18	-112	12*
CCOC(=O)[C@]12CCCC=C1N(CCc1ccc(Cl)cc1)C(=O)[C@@H]2CC(=O)NCCC(C)C	.	.	-9	.
Nn1c(SCC(=O)Nc2ccccc2-c2ccccc2)nnc1-c1cc(-c2ccc(F)cc2)n[nH]1	.	.	-4	.
O=C(CN1C(=O)/C(=C2/SC(=S)N(CCS(=O)(=O)O)C2=O)c2ccccc21)Nc1cccc(C(F)(F)F)c1	-30	.	-31	8
COC(=O)[C@]12C[C@H](CC(=O)NCc3cccc4ccccc34)C(=O)N(CCc3ccc(OC)c(OC)c3)C1=C[C@H](C(C)C)O[C@@H]2C1CC1	.	.	-11	.
COc1ccc(NS(=O)(=O)c2ccc(N/N=C(\C)c3ccncc3)c([N+](=O)[O-])c2)cc1	-35	14	17	21*
O=C(Nc1ccc2oc(=O)ccc2c1)c1cc2ccccc2o1	-7	34	-11	9
